From PubChem BioAssay
ATXN2 expr inh: ATXN2 expression inhibition | AID 1745845 | 0.72% of 360,000 active | HEK-293 ATXN2-luciferase reporter, luminescence, 24 h | Potency, µM (top dose mostly 57 µM), for the others: top-dose activity change, negative = inhibition, hits mostly inhibitors; note: % is set by controls: 0 for no effect and ±100 for the full control effect; nearly all actives have a fitted effect of over 55% in size
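qHTS (up to 57 uM final) was run with 24 h compound exposure of reporter cells at 37 °C. Each well was multiplexed: SteadyGlo luminescence measured ATXN2-luciferase expression after a fluorogenic Gly-Phe-AFC viability readout (25 uM final).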
KB-V1 MDR tox: KB-V1 MDR subline cytotoxicity. KB-V1 MDR cells viability, CellTiter-Glo, 72 h. Potency, µM (highest dose often 46.1 µM), hits mostly cytotoxic. 3.4% of 400,000 active; note: % is set by controls: 0 for no effect and ±100 for the full control effect; nearly all actives have a fitted effect of over 60% in size
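Following 72 h at 37 degrees C with compound, KB-V1 cell viability was read by CellTiter-Glo luminescence, medium being phenol-red-free DMEM plus 10% FBS; concentration-response parameters came from normalized, curve-fitted qHTS data.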
ATXN viability: viability counter-screen for ATXN expression inhibitors; S2 cells (HEK-293 line with an ATXN2-luciferase reporter) viability, CellTiter-Fluor protease fluorescence, 24 h; Potency, µM (titrated, usually from 56.7 µM), hits mostly cytotoxic; 0.49% of 400,000 active; AID 651635; note: nearly all actives have a fitted effect of over 40% in size
HT1080 IDH1KD tx: kills HT-1080 cells with IDH1 knockdown; HT-1080 IDH1 knockdown viability, ATP luminescence, 48 h; Potency, µM (series often up to 46.1 µM), without a hit: top-dose activity, negative = toxicity, hits mostly cytotoxic; 2% of 360,000 active; AID 686971;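 note: 0% = DMSO wells and -100% = cell-free medium wells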
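HT-1080-IDH1KD cells (IDH1 knocked down), 750/well in RPMI with 5% FBS, treated with compound 48 h at 37 degrees C. Viability by CellTiter-Glo luminescence, normalised to DMSO and no-cell wells; concentration-response curves classed.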
KB-3-1 tox: kills parental KB-3-1 adenocarcinoma cells. KB-3-1 viability, CellTiter-Glo ATP luminescence, 72 h. Potency, µM (top dose mostly 46.1 µM), hits mostly cytotoxic. 1.4% of 400,000 active; note: % is set by controls: 0 for no effect and ±100 for the full control effect; nearly all actives have a fitted effect of over 60% in size
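Screening of KB-3-1 cells (DMEM, 10% FBS, phenol-red free) ran from lowest to highest compound concentration; after 72 h at 37 °C viability was read luminescently and curves fitted.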
HT1080-NT tox: kills 2HG-producing HT-1080-NT fibrosarcoma cells. HT-1080-NT fibrosarcoma viability, CellTiter-Glo ATP luminescence, 48 h. Potency, µM (doses to about 46.1 µM), for inactives: at the highest dose activity, negative = less viability, hits mostly cytotoxic. 1.6% of 360,000 active;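 note: NT is the 2HG producing partner of a matched IDH1 knockdown line; 0% = DMSO-treated cells and -100% = media-only wells without cells; nearly all actives have a fitted effect of over 55% in size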
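Viability by CellTiter-Glo luminescence after 48 h compound exposure at 37C of HT-1080-NT cells (750/well, RPMI, 5% FBS). % activity scaled between DMSO wells and medium-only wells, then curve-fitted and categorized by curve class.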
An asterisk follows results filed as active; i = inactive; ? = inconclusive; . = no result shown; [ ] = another dose, or the depositor's remark. An excerpt weighted towards active compounds, which were near 6.2% of everything screened. Calls come from the whole dose curve; as a rule, active = well fitted curve in the direction sought with a large enough effect; inconclusive = small, poorly fitted or top-dose-only effect, or another doubt; inactive = no such curve, though single readings can be large; an effect the other way counts as inactive or inconclusive. Potency is the fitted concentration of half-maximal effect.

SMILES	ATXN2 expr inh	KB-V1 MDR tox	ATXN viability	HT1080 IDH1KD tx	KB-3-1 tox	HT1080-NT tox
Cc1cccc(Oc2ccc(N)cc2)c1	18%	i	i	-4%	i	-5%
CO[C@H]1C[C@@H]2CC[C@@H](C)[C@@](O)(O2)C(=O)C(=O)N2CCCC[C@H]2C(=O)O[C@H]([C@H](C)C[C@@H]2CC[C@@H](O)[C@H](OC)C2)CC(=O)[C@H](C)/C=C(\C)[C@@H](O)[C@@H](OC)C(=O)[C@H](C)C[C@H](C)/C=C/C=C/C=C/1C	.	i	.	.	?	.
CCN(CC)CCN1C(=O)/C(=C\c2ccc(Cl)c([N+](=O)[O-])c2)SC1=Nc1ccc(OC)cc1	32µM*	i	.	3.3µM*	?	2.6µM*
NC(=O)C1CCN(c2nnc(-c3ccc(Br)cc3)s2)CC1	.	i	.	.	i	.
N#CCSc1nnc(COc2cccc3ccccc23)n1-c1cccc(Cl)c1	-23%	?	?	?	i	?
Brc1ccc(CSc2nnc(-c3ccccn3)n2Cc2ccco2)cc1	-16%	7.3µM*	i	11µM*	i	?
Cc1ccc(-c2[nH]ncc2/C=N/n2c(C)nc3ccccc3c2=O)cc1	-5%	i	i	-1%	i	-11%
Cc1cc2nc(-c3cccc(NC(=O)COc4ccc(C(C)C)cc4)c3)oc2cc1C	110%	i	i	.	i	.
COc1ccc(OC)c(NC(=O)c2nnn(Cc3ccccc3C)c2N)c1	-12%	i	i	.	9.2µM*	.
O=C(Nc1ccc(N2CCN(C(=O)c3cccs3)CC2)c(Cl)c1)c1cccnc1	22µM*	i	i	-28%	i	-20%
CCOC(=O)/C(C#N)=C/c1c(OCC)n(CC)c2ccccc12	-18%	7.3µM*	i	-1%	i	4%
Cc1c(C2(c3cc(C(C)C)c(O)c(Br)c3C)OS(=O)(=O)c3ccccc32)cc(C(C)C)c(O)c1Br	.	i	.	.	i	.
O=[N+]([O-])c1cccc(S(=O)(=O)N2CCN(c3nc(-c4ccccc4)nc4ccccc34)CC2)c1	.	i	.	.	?	.
Cc1ccc2c(c1)C(c1ccc(F)cc1)N(C(=O)c1cccc(C(F)(F)F)c1)CC(=O)N2 (centres undefined)	?	i	?	.	i	.
CC(c1cccs1)N(Cc1ccco1)C(=O)Nc1ccc(Cl)c(Cl)c1 (centres undefined)	?	16µM*	i	-25%	i	-17%
CCc1ccc(NC(=S)NC2CC3CCCC(C2)N3Cc2ccccc2)cc1 (centres undefined)	.	i	?	-5%	i	-8%
O=C(CCc1ccccc1)Nc1cc2c(cc1Cl)OCCO2	68%	21µM*	i	11%	i	2%
CCOC(=O)CSc1nc(C(C)C)nc2sc(C)c(C)c12	-24%	i	i	1%	i	4%
NS(=O)(=O)c1ccc(Oc2ccc(S(N)(=O)=O)cc2)cc1	11%	i	i	1%	i	6%
CCn1cc([N+](=O)[O-])c(C(=O)N2N=C(c3cccc4ccccc34)CC2c2ccccc2O)n1 (centres undefined)	?	i	?	18µM*	i	?
COCC(=O)Nc1cc(C(=O)NC2CCc3ccccc32)c2c(c1)nc(-c1ccncc1)n2C (centres undefined)	.	.	i	.	.	.
CCOc1ccc(NC(=O)c2oc3ccccc3c2NC(=O)C(C)(C)C)cc1	11%	i	?	.	i	.
O=C(Nc1ccccn1)c1cc2ccccc2o1	16µM*	?	i	?	?	?
Cc1ccc(OCCCC(=O)Nc2ccc(Cl)c(S(=O)(=O)N3CCOCC3)c2)cc1	-35%	7.3µM*	i	-21%	15µM*	-20%
O=C(Nc1ccc(Br)cc1)c1cc(S(=O)(=O)NC2CCCC2)ccc1F	?	?	?	.	21µM*	.
Cn1cc(C(=O)c2ccc(Cl)cc2)cc1-c1nc2ccccc2n1C	?	13µM*	?	?	i	?
OCCN(CCO)c1ccc(/C=C/c2ccnc3ccccc23)cc1	.	13µM*	.	.	?	.
